High-throughput results as filed in PubChem.
This excerpt belongs to a sample that is enriched for hits.
Integrin act MD: activates integrin-mediated alleviation for muscular dystrophy. alpha7betagal myoblasts, beta-gal FDG fluorescence, 48 h. Potency, µM (series often up to 38.3 µM), for the others: at the top dose activation, hits mostly activators. 350,000 tested, 0.064% active;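 also: potency is read from the fitted curve at half-maximal effect; 100% = response of the positive control SU9516; nearly all actives have a fitted effect of over 60% in size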
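alpha7betagal+/- myoblasts (passage 13, 250/well) treated 48 h at 37C with compounds at 1:260 dilution of DMSO stock. Lysed, then beta-galactosidase activity read as FDG fluorescence (ex 480/em 540) after 30 min, with pre-read for autofluorescence.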
N370S GC mod: N370S glucocerebrosidase modulation, Gaucher chaperone candidate. 330,000 tested, 0.092% active. Potency, µM (doses to about 59.4 µM), inactives show top-dose activity change, negative = inhibition, hits mostly inhibitors. AID 2101. N370S GC spleen homogenate, 4MU-glucoside fluorescence;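 also: potency is read from the fitted curve at half-maximal effect; 0% = full enzyme activity and -100% = no enzyme basal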
Anesthetic bind: candidate novel general anesthetic via apoferritin binding; AID 485281; apoferritin/1-aminoanthracene competitive binding, fluorescence; 350,000 tested, 0.074% active; P02791; Potency, µM (titrated, usually from 77.5 µM), for inactives: at the highest dose activity change, negative = displacement, hits mostly inhibitors; also: potency is read from the fitted curve at half-maximal effect; % is scaled to controls: 0 for no effect and ±100 for the full control effect; nearly all actives have a fitted effect of over 20% in size
Target sequence (P02791 2-175 limits assumed): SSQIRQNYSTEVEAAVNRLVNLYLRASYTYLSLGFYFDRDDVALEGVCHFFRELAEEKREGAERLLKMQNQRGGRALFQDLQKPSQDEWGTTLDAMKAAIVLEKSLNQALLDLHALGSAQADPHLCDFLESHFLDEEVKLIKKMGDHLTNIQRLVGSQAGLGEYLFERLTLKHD
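Horse-spleen apoferritin (10 uM) was mixed with 50% saturated 1-aminoanthracene in PBS, exposed to compounds for 10 min at room temperature, and read for fluorescence (ex 380 nm, em 535 nm). Competitive displacement was fitted with a four-parameter Hill equation.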
ClpP mod: qHTS Assay for Activators of ClpP. ATP-dependent Clp protease proteolytic subunit (Bacillus subtilis (strain 168)), P80244. purified B. subtilis ClpP, FRET peptide cleavage, 20 min. Potency, µM (series often up to 57.5 µM), for the others: at the top dose activity change, negative = active. 340,000 tested, 1.9% active. AID 651965, 2013; active = well fitted falling curve with a large enough effect; inconclusive = small, poorly fitted or top-dose-only effect; inactive = no such curve, though single readings can be large or run the other way; also: potency is read from the fitted curve at half-maximal effect; the source files actives as falling curves though it sought activators and does not explain the sign; nearly all actives have a fitted effect of over 65% in size
Target sequence (P80244 whole entry, looked up): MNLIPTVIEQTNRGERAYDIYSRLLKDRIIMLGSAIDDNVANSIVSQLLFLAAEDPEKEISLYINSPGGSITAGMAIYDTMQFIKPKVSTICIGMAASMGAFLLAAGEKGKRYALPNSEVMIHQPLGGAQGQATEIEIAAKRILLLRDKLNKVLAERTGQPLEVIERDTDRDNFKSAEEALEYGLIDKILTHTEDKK
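FRET quenching reversal measured ClpP activation: 10 microg/mL B. subtilis ClpP at pH 8 with the FRET-FV decapeptide, read at 430 nm after 320 nm excitation. The 20-min minus 0-min signal was scaled between DMSO/no-enzyme wells and ADEP (5.8 microM final).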
Glioma ERSR ind: ER stress response induction in glioma; U87-MG GRP78 promoter luciferase reporter, 16 h; Potency, µM, inactives show at the highest dose activation, actives largely listed as activators; 420,000 tested, 0.02% active; AID 602332; also: potency is read from the fitted curve at half-maximal effect; series mostly up to about 76 µM; % of control where 0% means no effect; nearly all actives have a fitted effect of over 35% in size
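Stably transfected U87-MG glioma cells carrying a GRP78-based luciferase sensor; 16 h compound incubation. Luminescence end-point read 10 min after Bright-Glo addition at room temperature.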
CBFb RUNX1 block: blocks binding between human CBF-beta and RUNX1. Potency, µM (doses to about 59.8 µM), without a hit: top-dose activity, negative = inhibition, most hits filed as inhibitors. AID 1477. 230,000 tested, under 10 active. AlphaScreen CBFb-His/RUNX1-biotin binding, biochemical; also: % of control where 0% means no effect
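Compounds were screened at multiple concentrations against a preformed CBF-beta(His)/RUNX1(biotin) complex (30 nM of each) for 15 min at room temperature, followed by 90 min with nickel and streptavidin beads and AlphaScreen reading.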
An asterisk follows results filed as active; u = inconclusive; x = no result shown; [ ] = another dose, or the depositor's remark. Unless noted, calls follow the shape of the dose curve; as a rule, active = well fitted curve in the direction sought with a large enough effect; inconclusive = small, poorly fitted or top-dose-only effect, or another doubt; inactive = no such curve, though single readings can be large; an effect the other way counts as inactive or inconclusive.

SMILES | Integrin act MD | N370S GC mod | Anesthetic bind | ClpP mod | Glioma ERSR ind | CBFb RUNX1 block
CCc1nc(NCCC(C)C)c(C#N)c2c1CCCC2 | 18.4% | -0.7% | -12.8% | 15.8µM* | -1.2% | 4.7%
Cc1ccc2c(/C=C/c3ccc(N(C)C)cc3)c(C)cnc2c1 | x | x | x | 2.5% | -3.4% | x
O=C(Nc1ccc(Br)cn1)c1cccc2ccccc12 | -4.1% | x | x | 25.1µM* | -0.2% | x
O=C1CC(=C(c2ccccc2)c2ccccc2)C(=O)N1CCN1CCN(c2cccc(Cl)c2)CC1 | 18.2% | x | u | 25.1µM* | -3.4% | -22.9%
Cc1nc2ccc(N)cc2c(=O)n1Cc1ccc(Cl)cc1 | 36.1% | 9.9% | 3.9% | 35.5µM* | -1.7% | -1.5%
COc1ccc(-n2c(=O)/c(=C\c3cccs3)s/c2=C(/C#N)C(=O)N2CCN(C)CC2)cc1 | -18.5% | -13.4% | -21.1% | 31.6µM* | -5.9% | -9.4%
C#CCOCCOCCOCCNc1nc(N2CCN(C(=O)CCCCCCCCCCNC(=O)Cn3cc(C[C@@H](C)O)nn3)CC2)nc(N2CCN(C(=O)CCCCCCCCCCNC(=O)[C@H](CCCCN)n3cc(CCCC(=O)O)nn3)CC2)n1 | 15.1% | -13.5% | x | -1.6% | -2.1% | x
Cc1nn(-c2ccccc2)c(N2CCCC2)c1/C=N/NC(=S)Nc1ccccc1C(F)(F)F | -11.5% | u | 185.6% | -25.0% | -4.3% | -19.8%
COc1ccc(-c2ccc(-c3noc(-c4ccccc4C)n3)c(OC)n2)cc1 | 20.4% | 6.4% | -14.4% | u | -2.0% | -13.0%
O=C(COc1ccccc1Cl)Nc1ccc(-c2nc3ccccc3s2)cc1 | x | x | -9.7% | u | 1.0% | x
CCc1ccccc1Nc1ncnc2c1cnn2-c1ccc(C)cc1C | x | x | -9.0% | -7.4% | 0.6% | x
Cc1ccc2[nH]nc(C(=O)N3CCOc4ccc(CN5CCc6sccc6C5)cc4C3)c2c1 | x | x | x | x | -2.2% | x
O=C1NCCN1C(=O)c1ccccc1F | 10.9% | -4.1% | -11.3% | 0.0% | -6.3% | 5.2%
Cc1cn2c(=O)c(S(=O)(=O)Nc3ccc(F)cc3F)c(C)nc2s1 | x | x | -6.0% | -3.4% | -2.3% | x
CCCCNc1nc(C#N)nc(Nc2ccccc2)n1 | x | x | -0.2% | x | x | x
COc1ccc2oc(C(=O)OCC(=O)N3CC(C)CC(C)C3)c(C)c2c1 (stereo not drawn) | -0.7% | 1.5% | x | 14.1µM* | -4.0% | x
O=S(Cc1ccc(Br)cc1)Cc1nnc(SCc2ccc(Cl)cc2)n1-c1ccccc1 (stereo not drawn) | u | 10.4% | 60.8% | 1.4% | -4.9% | -8.5%
Cc1cc(-c2ccc(N3CCOCC3)cc2)nc2ccccc12 | 3.8% | 23.0% | 5.0% | u | -1.1% | 0.3%
CCn1c(=O)n(CC)c2cc(N3CCCCC3)c(NC(=O)Nc3cc(Cl)ccc3OC)cc21 | x | x | 6.3% | 28.2µM* | -4.3% | x
Cc1cc(-c2cc(F)cc3c2OC(CNC(=O)CCn2cncn2)C3)ccc1F (stereo not drawn) | x | x | x | x | -2.3% | x
COc1ccc(-c2ccc(-c3noc(C)n3)c(OC)n2)cc1 | 14.7%[7.66 µM] | 5.2% | -9.0% | 14.1µM* | 5.2% | 8.4%
COc1cc(C=CC(=O)OCC=Cc2ccc3c(c2)OCO3)cc(OC)c1OC | 41.4% | x | x | 28.2µM* | -1.1% | x
O=S1(=O)CC(O)C(N2CCCCC2)C1 (stereo not drawn) | 8.3% | 1.2% | 3.5% | 11.2µM* | -6.9% | 8.0%
Cc1cc(C(C)(C)C)cc(S(=O)(=O)Nc2ccc(O)c(C(=O)O)c2)c1C | -20.8%[7.66 µM] | u | -3.1% | -27.5% | -1.8% | -0.6%
CCCCCCCCCCS(=O)(=O)N/N=C/c1ccc(O)cc1 | 7.9% | 2.9% | 15.8µM* | -0.5% | 1.4% | 1.5%
SMILES | Integrin act MD | N370S GC mod | Anesthetic bind | ClpP mod | Glioma ERSR ind | CBFb RUNX1 block
Cc1nn(Cc2ccccc2)c(C)c1CNC(=O)CN=C1NS(=O)(=O)c2ccccc21 | 18.0% | -2.0% | x | 22.4µM* | -1.9% | x
CC1(C)S[C@@H]2[C@H](NC(=O)C(C(=O)Oc3ccc4c(c3)CCC4)c3ccccc3)C(=O)N2[C@H]1C(=O)O (stereo partly drawn) | x | x | x | x | -0.4% | x
CCCCC1OC23CCCCC2C(C#N)(C#N)C1(C#N)C(=N)O3 (stereo not drawn) | -23.1% | 6.5% | 151.2% | -85.5% | -2.7% | -0.9%
COc1cccc2c1nc(C)c1cc(C)oc12 | -4.7% | 4.6% | -2.6% | 28.2µM* | 1.7% | -8.1%
CCOc1ccccc1-c1nc(-c2cc3ccc(C)cc3[nH]c2=O)no1 | 2.0% | u | -13.4% | u | -1.6% | 7.3%
Cc1cc(NC(=O)c2ccccc2Cl)n(C(C)(C)C)n1 | u | -1.9% | -5.6% | 15.8µM* | -1.8% | 9.4%
O=C(COc1cc2oc(=O)c3c(c2cc1Cl)CCCC3)NCC1CCC(C(=O)O)CC1 (stereo not drawn) | 7.08µM* | 2.6% | -6.9% | 3.7% | -4.0% | x
COc1cc(=O)n2c(c1C(=O)NCc1ccco1)CCN(Cc1ccc3nsnc3c1)CC2 | x | x | x | x | 0.5% | x
COc1ccc(Nc2nc(-c3cccs3)nc3ccccc23)cc1 | -8.5% | 1.12µM* | 23.6% | 33.8% | -1.4% | u
OCC1O[C@H]([S-])[C@H](O)[C@@H](O)[C@@H]1O.[Au+] (stereo partly drawn) | x | x | x | x | -4.4% | x
COCCNc1nnc(SC(C)C(=O)Nc2ccc(-c3nc4ccc(C)cc4s3)cc2)s1 (stereo not drawn) | -1.6% | 12.9% | -22.5% | 17.8µM* | -5.2% | -7.2%
COc1ccc(Cl)cc1NC(=S)N(CCCN1CCOCC1)Cc1cn(C)c2ccccc12 | -48.5% | 6.31µM* | 52.8% | -3.6% | -3.9% | -19.1%
CCc1ccc(OCC(=O)Nc2ccc(-c3cc4ccccc4oc3=O)c(OC)c2)cc1 | -10.0% | 8.7% | 50.6% | 35.5µM* | -0.2% | u
Cc1cc(C)n(C(=O)CNC(=O)C2COc3ccccc3O2)n1 (stereo not drawn) | 35.2% | 4.9% | 0.3% | 1.8% | -5.2% | 0.4%
CC(=O)NNC(=S)NC(=O)C(c1ccccc1)c1ccccc1 | -6.9% | 8.0% | -0.9% | 1.2% | -7.5% | 2.3%
CCn1c(-c2ccccc2F)nc2cc(NC(C)=O)cc(C(=O)NCC3CCOCC3)c21 | x | x | x | x | 5.1% | x
Cc1ccc(Nc2c(-c3ccccn3)nc3cc(C)ccn23)cc1 | -69.9% | -7.3% | -21.9% | x | -6.8% | x
NCCCNC(=O)c1cc2ccccc2[nH]1 | -12.8% | -15.8% | -12.1% | 25.1µM* | -2.9% | -1.8%
C/C1=C2N=C(/C=C3N=C(/C(C)=C4\[N-][C@@H]([C@H](CC(N)=O)[C@]4(C)CCC(=O)NC[C@@H](C)OP(=O)([O-])O[C@@H]4[C@@H](O)[C@H](n5cnc6cc(C)c(C)cc65)O[C@@H]4CO)[C@@]4(C)N=C1[C@H](CCC(N)=O)[C@@]4(C)CC(N)=O)[C@H](CCC(N)=O)C\3(C)C)[C@@H](CCC(N)=O)[C@@]/2(C)CC(N)=O.[CH3-].[Co+3] | x | x | x | x | -11.5% | x
O=C(NCCNC(=O)c1ccc(Br)o1)c1cccnc1 | 32.2% | -4.7% | -3.8% | 25.1µM* | -0.2% | x
